Source: PubChem (several laboratories)
MRP resist rev = compounds reversing MRP-mediated drug resistance; H69AR cells + 2 uM doxorubicin, CellTiter-Glo, 72 h; 85,000 tested, 0.04% active; differential viability (reversal), % at 10 µM; AID 602;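 active means viability drop by adding the cancer drug above about 55%, with treated viability meeting a 40% cutoff, limit read from the data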;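 further: viability without doxorubicin minus viability with 2 µM doxorubicin for each compound; larger differential means the compound sensitizes cells more to doxorubicin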
sdo1 growth = sdo1-depleted yeast growth rescue | S. cerevisiae sdo1-depleted JHY4D growth rescue, OD600 30 h; stronger effect = higher value; pdr5 snq2 efflux-pump mutant strain | z-score at 10 µM | 140,000 tested, 0.21% active | AID 817;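 active means z-score above 3 at both the 24 hr and the 30 hr optical density reads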;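 further: z-score against mean and SD of all compound wells on the same plate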
MRP-1 activ = activates MRP-1. H69AR cells + doxorubicin, viability rescue, CellTiter-Glo. viability increase, % at 10 µM. 140,000 tested, 0.61% active. AID 799;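 active means viability gain under doxorubicin at or above a set limit, the compound median plus 3 SD, cut at about 4.7% in these data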;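 further: MRP-1 overexpressing cells given doxorubicin 25 µM after compound pretreatment; 18-22 h compound pretreatment then 72 h with doxorubicin before readout; 0% = doxorubicin-only wells and 100% = vehicle-treated cells without doxorubicin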
Candida biofilm = kills Candida albicans biofilms | inhibition, % at 6 µM | C. albicans biofilm + clotrimazole, Alamar Blue | 85,000 tested, 0.14% active | AID 834;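 active means inhibition above 20%; inactive means inhibition below 20%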;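 further: preformed 24 hr biofilms exposed to compound for 48 hr; 0% = biofilm without compound and 100% = blank killed by clotrimazole plus chlorhexidine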
sdo1 rescue conf = SDO1-depleted yeast growth rescue confirmation; shares compounds with sdo1 growth; S. cerevisiae JHY4D (SDO1-depleted) growth rescue, OD600, 30 h; stronger effect = higher value; efflux-deficient strain, SNQ2 and PDR5 mutated; OD recovery (concentration not given with the values); 440 tested, 44% active;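 active means yeast growth recovered at 30 hours, either rising with dose fitted slope above 0.001 or with average optical density gain above 0.07, some results past the limit were not filed as active; inactive means growth falling with dose or no effect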;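 further: gain in OD600 from 0 h to 30 h averaged across all seven doses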
Starred values were filed as active, the others as inactive; / = no result shown. Compounds with a hit are over-represented: about 0.98% of the library has one in this group of screens.

SMILES	MRP resist rev	sdo1 growth	MRP-1 activ	Candida biofilm	sdo1 rescue conf
Cc1cc(Cl)c(OCCCNCc2ccccc2)c(Br)c1	/	4.2*	-6	/	0.058
CCOC(=O)c1sc(=S)n(-c2ccc(C)cc2)c1SC	/	-0.64	-2	/	/
COCCNC(=O)C(=O)NCC1OCCN1C(=O)c1ccc(Cl)cc1 (centres undefined)	/	11*	-1	/	0.037
COc1ccc(OCC(=O)Nc2cccc3cccnc23)cc1	9	-0.14	-3	-2	/
CC1=C(C#N)CCC(=O)N1Cc1ccc(C)cc1	/	-0.31	-2	/	/
COc1ccc(OCC(=O)Nc2cccc(NC(=O)COc3ccc(OC)cc3)n2)cc1	-2	3.1*	-4	4	0.067
O=[N+]([O-])c1ccc(Cl)c(/C=N/n2c(-c3cccnc3)n[nH]c2=S)c1	/	-0.63	-4	/	/
CCCCOc1ccc(/C=C/C(=O)Nc2ccc([N+](=O)[O-])cc2C)cc1	/	0.88	5.8*	/	/
C=CCOC(=O)C1=C(C)NC(SCC(=O)Nc2ccccc2)=C(C#N)C1c1ccco1 (centres undefined)	-11	-0.51	-3	4	/
COc1ccccc1S(=O)(=O)Cc1ccc(C(=O)N2CCN(c3ccccc3)CC2)o1	-1	0.29	-1	-1	/
COC(=O)N/N=C/c1cn(Cc2c(Cl)cccc2Cl)c2ccccc12	/	-1.7	3	/	/
CCOC(=O)C1CCCN(Cc2ccc(O)c(OC)c2)C1 (centres undefined)	-5	1.9	-1	11	/
CCOc1cc(/C=N/NC(=O)c2cc(C)[nH]n2)ccc1OC(=O)c1ccc([N+](=O)[O-])cc1	/	-1.3	-3	/	/
O=C(C1CCCCC1)N1CCN(C(=O)C2CCCCC2)CC1	5	11*	-2	6	0.041
Cc1ccc(/C(O)=C2\C(=O)C(=O)N(CC(C)O)C2c2cccc(F)c2)cc1 (centres undefined)	-1	2.6	-1	5	0.065
CCOC(=O)C(C)/C(C)=N/NC(N)=S (centres undefined)	/	-0.59	0	/	/
Oc1c(C(c2cccs2)N2CCN(c3ccccc3)CC2)sc2ncnn12 (centres undefined)	-2	-0.14	14*	0	/
CCC(Sc1ccccn1)C(=O)Nc1nnc(C)s1 (centres undefined)	-5	1.4	5	3	/
COc1cc2c(cc1NC(=O)c1cccc([N+](=O)[O-])c1)oc1ccccc12	/	3*	-2	/	0.04
O=C(Nc1ccccc1)N(O)c1ccc(Cl)cc1	5	3.3*	-1	7	0.081*
COC(=O)c1ccc(-n2nnnc2SCC(=O)Nc2ccccc2C(=O)OC)cc1	/	-1.2	0	/	/
O=C(CCSCc1ccccc1Cl)N1CCN(c2cccc(Cl)c2)CC1	4	-1.8	0	10	/
NC(=O)c1ccccc1-c1nc(-c2ccccc2)no1	1	11*	-2	2	0.055
CCOC(=O)C1CCCN(C(=O)Cc2ccc(C)cc2)C1 (centres undefined)	13	2.2	-1	2	0.12
CCCCNS(=O)(=O)c1ccc2nc(SCC(=O)Nc3ccccc3Cl)[nH]c2c1	/	2.2	-1	/	0.11*
SMILES	MRP resist rev	sdo1 growth	MRP-1 activ	Candida biofilm	sdo1 rescue conf
Cc1nnc(NC(=O)c2ccco2)s1	0	0.06	5.6*	0	/
CCOC(=O)c1cnc2ccc(C)cc2c1Sc1ccc(F)cc1	/	13*	-5	/	0.097*
COc1ccc(/C=N/NC(=S)NC2CCS(=O)(=O)C2)cc1 (centres undefined)	/	11*	-2	/	0.062
COCCCN1C(=O)C(O)=C(C(=O)c2ccco2)C1c1ccccc1 (centres undefined)	4	2	-3	8	0.097*
CCN(CC)S(=O)(=O)c1cc(C(=O)Nc2cccnc2)ccc1Cl	/	3.3*	0	/	0.093*
Cc1nn(-c2ccccc2)c(C)c1NC(=O)c1cccs1	5	3.3*	-1	1	0.065*
CCNC(=O)Cn1cc(C#N)c2ccccc21	-1	1.9	-2	-2	/
CC(/C=N/NC(=O)c1ccncc1)=C\c1ccccc1	/	0.98	2	/	/
O=C(Nc1nc2ccc(Cl)cc2s1)[C@@H]1CCCN1C(=O)c1cccs1	/	-0.8	-1	/	/
Cc1ccc(C2C3=C(CCCC3=O)N=C3c4ccccc4C(=O)C32)cc1 (centres undefined)	/	-0.29	-2	/	/
Cc1c(/C=N\NC(=O)c2cccc(F)c2)cnn1C	/	3.3*	-1	/	0.096*
CCn1c(C)c(C)c2cc(C(=O)Nc3cccc(Cl)c3)ccc21	/	-1.7	6.5*	/	/
COc1ccc(NC(=O)c2ccc(-n3cccn3)nc2)cc1	/	0.85	-4	/	0.098
CCOC(=O)c1cnn(Cc2ccccc2)c1N	10	6.1*	-1	4	0.066
Cc1cc2cc3c(cc2nc1SCC(=O)O)OCCO3	14	-0.45	-5	/	/
NNC(=O)CNC(c1ccccc1)c1cc(Br)ccc1NC(=O)c1ccc(Br)cc1 (centres undefined)	/	0.44	0	/	/
COC(=O)c1cc(C#N)c(NCc2ccccc2)nc1C	-4	14*	0	4	0.087*
CN1CCN(C(=O)c2ccccc2-c2nc(-c3ccccc3)no2)CC1	-7	-0.18	-2	0	/
CC(C)CC(COCc1cccc(Cl)c1)N1CCN(C(=O)c2ccc(C(F)(F)F)cc2)CCC1=O (centres undefined)	/	-0.8	1	/	/
CCCCc1nnc(NC(=O)CSc2nc(=O)cc(N)n2-c2ccccc2)s1	-4	0.95	3	9	/
C=C(C)COc1ccc(-c2nc(N)ncc2Oc2ccc(OC)cc2)c(O)c1	2	3.5*	0	8	0.035
O=C(CSc1nnc(-c2ccco2)n1Cc1ccco1)NCc1cccs1	2	6.5*	-2	3	0.071*
COc1ccccc1OCC(=O)NNC(=O)c1ccoc1C	/	5.1*	-3	/	0.034
NS(=O)(=O)c1ccc(NC(=O)CSC2=NC(=O)C(c3ccccc3)C(=O)N2)cc1 (centres undefined)	-21	8.7*	1	10	0.048
COC(=O)[C@@H](NC(=O)O[C@@H]1C(=O)c2ccc(OC)cc2O[C@H]1c1cccc(C(F)(F)F)c1)C(C)C	/	-1.1	-1	/	/
SMILES	MRP resist rev	sdo1 growth	MRP-1 activ	Candida biofilm	sdo1 rescue conf
Cc1cccc2nc(CSC(=N)N)c(Br)n12	/	0.11	2	/	/
COc1ccc(OC)c(C2=NOC(C(=O)NCc3ccco3)C2)c1 (centres undefined)	-27	7.6*	-1	0	0.036
Cn1c(N)c(C(=O)COC(=O)c2cc(C3CC3)nc3ccccc23)c(=O)n(Cc2ccccc2)c1=O	/	-0.04	5.3*	/	/
O=C(O)/C=C/c1nc(-c2ccccc2)n2ccccc12	/	0.78	-2	/	/
COc1ccccc1NC(=O)C1CCCN(S(=O)(=O)c2cnc[nH]2)C1 (centres undefined)	-4	1.5	1	12	0.043
CCOCCCNC(=O)CCSc1ccc(C)cc1	17	0.12	-4	1	/
